Test results reported in PubChem BioAssay AID1159580 (chemical genetic matrix, 2015).
Several values for one entry are separate records, joined by “and”; a condition that tells them apart may be missing. Equal values may be shown once. The campaign covered roughly 5,500 compounds. About 2,000 (36%) were called active. Inconclusive results (about 18%) are left out. Rule as the data show it: active = normalized growth mostly below about 0.91 (no sharp cut-off); inconclusive = no clear call, values can overlap the other calls; inactive = mostly above about 0.92. This is one part of the list.

Test: chemical genetic growth profiling, strain panel (AID 1159580);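 also: tested at 20 µM; growth read once vehicle control cultures reached saturation at 30 °C; 1 = growth at the plate median or of vehicle wells; lower values mean less growth of the strain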
Details: S. cerevisiae deletion strains, growth OD

Measured: normalized growth

NC(=O)NO
inactive: locus YAL021C, strain ccr4, hits give low values 1.02 | locus YAL026C, strain drs2, hits give low values 1.03 | locus YAL030W, strain snc1, hits give low values 1 | locus YAL040C, strain CLN3, hits give low values 1.09 | locus YBL061C, strain skt5, hits give low values 1.04 | locus YBR009C, strain hhf1, hits give low values 1.01 | locus YBR021W, strain FUR4, hits give low values 1 | locus YBR023C, strain chs3, hits give low values 1.02 | locus YBR171W, strain sec66, hits give low values 1.02 | locus YBR229C, strain ROT2, hits give low values 0.999 | locus YBR231C, strain swc5, hits give low values 1.01 | locus YBR279W, strain paf1, hits give low values 1.03 | locus YCL011C, strain gbp2, hits give low values 1.02 | locus YCL016C, strain dcc1, hits give low values 1.02 | locus YCL029C, strain bik1, hits give low values 1 | locus YCL061C, strain MRC1, hits give low values 1.01 | locus YCL069W, strain vba3, hits give low values 1.02 | locus YCR088W, strain abp1, hits give low values 1.02 | locus YDL005C, strain med2, hits give low values 1.02 | locus YDL035C, strain GPR1, hits give low values 1.01 | locus YDL040C, strain nat1, hits give low values 1.04 | locus YDL074C, strain BRE1, hits give low values 1.01 | locus YDL101C, strain DUN1, hits give low values 1 | locus YDL134C, strain PPH21, hits give low values 1 | locus YDL185W, strain tfp1, hits give low values 0.994 | locus YDL192W, strain arf1, hits give low values 1.01 | locus YDR001C, strain nth1, hits give low values 1.01 | locus YDR069C, strain doa4, hits give low values 1.02 | locus YDR101C, strain arx1, hits give low values 0.996 | locus YDR137W, strain rgp1, hits give low values 1.04 | locus YDR159W, strain sac3, hits give low values 1.01 | locus YDR162C, strain NBP2, hits give low values 1.01 | locus YDR195W, strain ref2 0.962 | locus YDR297W, strain sur2, hits give low values 1.02 | locus YDR318W, strain mcm21, hits give low values 1 | locus YDR334W, strain swr1, hits give low values 1.01 | locus YDR335W, strain msn5, hits give low values 1.02 | locus YDR363W, strain ESC2, hits give low values 1.01 | locus YDR388W, hits give low values 0.998 | locus YDR392W, strain spt3, hits give low values 1.04 | locus YDR502C, strain sam2, hits give low values 0.989 | locus YEL003W, strain gim4, hits give low values 1.02 | locus YEL037C, strain rad23, hits give low values 1.01 | locus YEL061C, strain CIN8 (second series), hits give low values 1.02 | locus YEL061C, strain CIN8, hits give low values 1 | locus YER002W, strain NOP16, hits give low values 0.998 | locus YER015W, strain faa2, hits give low values 1.01 | locus YER016W, strain bim1, hits give low values 1.01 | locus YER110C, hits give low values 0.997 | locus YER111C, strain swi4, hits give low values 1.03 | locus YER155C, strain BEM2 (second series), hits give low values 1.01 | locus YER155C, strain BEM2, hits give low values 0.998 | locus YER167W, strain BCK2, hits give low values 1 | locus YFR010W, strain ubp6, hits give low values 1.01 | locus YGL078C, strain dbp3, hits give low values 0.999 | locus YGL086W, strain mad1, hits give low values 0.985 | locus YGL167C, strain pmr1, hits give low values 1.02 | locus YGL173C, strain kem1, hits give low values 1.02 | locus YGL227W, strain vid30, hits give low values 1.01 | locus YGL240W, strain doc1, hits give low values 0.983 | locus YGL248W, strain PDE1, hits give low values 1 | locus YGL253W, strain hxk2, hits give low values 1.03 | locus YGR078C, strain PAC10, hits give low values 1 | locus YGR135W, strain pre9, hits give low values 0.997 | locus YGR229C, strain SMI1, hits give low values 0.997 | locus YGR252W, strain gcn5, hits give low values 0.943 | locus YHR013C, strain ard1, hits give low values 1.02 | locus YHR027C, strain rpn1, hits give low values 1.02 | locus YHR030C, strain SLT2, hits give low values 0.989 and 0.962 | locus YHR079C, strain IRE1 (second series), hits give low values 1 | locus YHR079C, strain IRE1, hits give low values 0.981 | locus YHR094C, strain hxt1, hits give low values 0.997 | locus YHR129C, strain ARP1, hits give low values 1 | locus YHR142W, strain chs7, hits give low values 1.04 | locus YHR200W, strain rpn10, hits give low values 0.992 | locus YIL066C, strain RNR3, hits give low values 1.01 | locus YIL073C, strain SPO22, hits give low values 1.03 | locus YIL125W, strain kgd1, hits give low values 0.989 | locus YIR030C, strain dcg1, hits give low values 1.01 | locus YJL092W, strain hpr5, hits give low values 1.02 | locus YJL095W, strain BCK1 (second series), hits give low values 1 | locus YJL095W, strain BCK1, hits give low values 1.01 and 0.965 | locus YJL115W, strain asf1, hits give low values 1.01 | locus YJL129C, strain trk1, hits give low values 1.03 | locus YJL134W, strain LCB3, hits give low values 1 | locus YJL154C, strain vps35, hits give low values 1.03 | locus YJL164C, strain tpk1, hits give low values 1.01 | locus YJL166W, strain qcr8, hits give low values 1.03 | locus YJL168C, strain set2, hits give low values 1 | locus YJL187C, strain SWE1 (second series), hits give low values 1 | locus YJL187C, strain SWE1, hits give low values 1.03 | locus YJR043C, strain POL32, hits give low values 1
